Compound activity as filed in PubChem.
TDP1 cell noCPT – qHTS for Inhibitors of human tyrosyl-DNA phosphodiesterase 1 (TDP1): qHTS in cells in absence of CPT; DT40 Tdp1-/- hTDP1 cells, no CPT, ATP luminescence, 48 h; Potency, µM (doses to about 46.2 µM), without a hit: at the top dose activity change, negative = growth inhibition, hits mostly inhibitors; 420,000 tested, 15% active; AID 686978, 2013; note: potency is the fitted concentration of half-maximal effect; % is set by controls: 0 for no effect and ±100 for the full control effect; nearly all actives have a fitted effect of over 55% in size
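Camptothecin absent (DMSO only). Human TDP1-complemented DT40 knockout cells, 400 cells/well, 37 °C for minimum 48 hr; ATP measured via CellTiter-Glo, 30 min dark incubation, luminescence.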
HepG2 tox – qHTS for Inhibitors of TGF-b: Cytotox Counterscreen; HepG2 CAGA-GFP viability, ATP luminescence, 18 h; Potency, µM (highest dose often 46.1 µM), without a hit: at the highest dose activity change, negative = cytotoxicity, actives largely listed as cytotoxic; 410,000 tested, 0.76% active; note: potency is the fitted concentration of half-maximal effect
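HepG2 CAGA-GFP cells (1000/well, DMEM with 1% FBS) received compound, then TGF-beta at 500 pg/mL final, and were incubated 18 hours at 37 degrees C. Viability was read by CellTiter-Glo luminescence. Media-only wells were set as complete cell-killing and DMSO as no toxicity.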
TDP1 inh – qHTS Assay for Inhibitors of Tyrosyl-DNA Phosphodiesterase (TDP1). recombinant TDP1, AlphaScreen DNA substrate cleavage. Potency, µM (top dose mostly 130 µM), for inactives: top-dose activity change, negative = inhibition, actives largely listed as inhibitors. 350,000 tested, 0.28% active. AID 485290, 2010; note: potency is the fitted concentration of half-maximal effect; % is set by controls: 0 for no effect and ±100 for the full control effect; nearly all actives have a fitted effect of over 40% in size
Target sequence (Q9NUW8 whole entry, looked up): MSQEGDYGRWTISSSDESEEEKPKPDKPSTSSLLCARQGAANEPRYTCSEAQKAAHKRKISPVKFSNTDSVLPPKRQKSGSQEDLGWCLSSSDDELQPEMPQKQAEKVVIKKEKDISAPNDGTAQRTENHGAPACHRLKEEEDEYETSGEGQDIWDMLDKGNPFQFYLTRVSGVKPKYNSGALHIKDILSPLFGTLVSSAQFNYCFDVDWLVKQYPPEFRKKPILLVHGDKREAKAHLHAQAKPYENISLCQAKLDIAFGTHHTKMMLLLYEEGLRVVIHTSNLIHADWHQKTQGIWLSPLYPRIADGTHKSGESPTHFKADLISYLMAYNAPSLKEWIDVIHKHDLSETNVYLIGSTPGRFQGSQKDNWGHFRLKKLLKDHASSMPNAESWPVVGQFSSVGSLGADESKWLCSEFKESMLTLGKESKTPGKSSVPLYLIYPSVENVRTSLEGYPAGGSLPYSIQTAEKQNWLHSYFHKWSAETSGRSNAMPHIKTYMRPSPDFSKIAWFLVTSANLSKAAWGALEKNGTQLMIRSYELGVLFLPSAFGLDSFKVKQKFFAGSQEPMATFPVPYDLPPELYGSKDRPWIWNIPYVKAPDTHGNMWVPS
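Here, a 5' biotin and 3' phosphotyrosine-FITC DNA oligonucleotide reports Tdp1 activity: intact substrate bridges AlphaScreen beads, while cleavage leaves a 3' phosphate and drops signal. All incubations at room temperature.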
IL1B secr inh – qHTS for Inhibitors of Inflammasome Signaling: IL-1-beta AlphaLISA Primary Screen | AID 743279, 2014 | activity change, % at 57.5 µM | THP-1 LPS/ATP IL-1B secretion, AlphaLISA, 16 h; active compounds read low | 360,000 tested, 4.7% active; in the data active = activity change below about -50%; inconclusive = mostly about -30% to -49%; note: % is set by controls: 0 for no effect and ±100 for the full control effect
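Secreted IL-1B measured by AlphaLISA bead assay after 16 h compound exposure of THP-1 cells; compounds (final up to 57.5 uM) added 1 h before LPS (250 ng/mL) and ATP (1.25 mM) stimulation; lower signal means less secretion.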
TGFb inhibitor – qHTS for Inhibitors of TGF-b | HepG2 CAGA-GFP TGF-b/SMAD3 reporter, GFP fluorescence, 18 h; TGF-beta stimulated, 500 pg/mL final | Potency, µM (titrated, usually from 46.1 µM), inactives show at the highest dose activity, negative = inhibition, most hits filed as inhibitors | 410,000 tested, 1.2% active; note: potency is the fitted concentration of half-maximal effect; % is set by controls: 0 for no effect and ±100 for the full control effect; nearly all actives have a fitted effect of over 65% in size
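GFP signal (ex488/em500-530) from TGF-beta-stimulated HEPG2 CAGA-GFP cells, 500 pg/mL final, 18 h at 37 degrees C in DMEM plus 1% FBS, normalized to unstimulated and DMSO-stimulated controls.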
DT40 TDP1 CPT – qHTS for Inhibitors of human tyrosyl-DNA phosphodiesterase 1 (TDP1): qHTS in cells in presence of CPT. 420,000 tested, 12% active. Potency, µM (titrated, usually from 46.2 µM), without a hit: at the top dose activity change, negative = growth inhibition, usual class: inhibitors. chicken DT40 Tdp1-/-;hTDP1 cells + 20 nM CPT, ATP luminescence, 48 h; note: potency is the fitted concentration of half-maximal effect; % is set by controls: 0 for no effect and ±100 for the full control effect; nearly all actives have a fitted effect of over 55% in size
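Chicken DT40 Tdp1-/- cells stably complemented with human TDP1 were seeded at 400 cells/well in medium containing 20 nM camptothecin, exposed to pin-transferred compounds, and grown at 37 °C for at least 48 hr. Viability was read as ATP luminescence.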
The depositor's hits bear a star; ? = inconclusive; . = no result shown; [ ] = remark or other dose. Hits are enriched below; roughly 18% of the tested compounds scored in any of these assays. Unless noted, calls come from the whole dose curve; as a rule, active = well fitted curve in the direction sought with a large enough effect; inconclusive = small, poorly fitted or top-dose-only effect, or another doubt; inactive = no such curve, though single readings can be large; an effect the other way counts as inactive or inconclusive.

SMILES	TDP1 cell noCPT	HepG2 tox	TDP1 inh	IL1B secr inh	TGFb inhibitor	DT40 TDP1 CPT
c1ccc(-c2[nH]c(-c3ccccc3)[n+](CC3CO3)c2-c2ccccc2)cc1 (stereo unspecified)	10µM*	-27%	5%	-56*	?	5.8µM*
COc1cc2c3cc1Oc1cc(ccc1O)C[C@@H]1c4c(cc(OC)c(O)c4Oc4ccc(cc4)C[C@H]3N(C)CC2)CCN1C	4.6µM*	-5%	6%	18	1%	4.1µM*
Cc1cccc(NC(=O)CN2CCN(C(=O)COc3cccc(Br)c3)CC2)c1C	?	-2%	0%	-7	1%	-28%
O=C(C[C@@H]1CC[C@@H]2[C@H](COC[C@H](O)CN2Cc2cccc(C(F)(F)F)c2)O1)NCc1ccc(Cl)cc1	8.2µM*	.	.	9	.	12µM*
COc1cc2c3c(c1OC)Oc1ccc(cc1)C[C@H]1c4c(cc(OC)c(OC)c4Oc4ccc(cc4)C[C@@H]3N(C)CC2)CCN1C	18µM*	-35%	2%	-3	-10%	16µM*
c1cc(OCCN2CC2)ccn1	7.3µM*	-37%	.	14	0%	3.3µM*
ClCc1ccccc1	.	.	10%	.	.	.
CN1C(=O)[C@]23CC4=CC=C[C@H](O)[C@H]4N2C(=O)[C@@]1(CO)SS3	.	.	6%	.	.	.
O=C=NC1CCCCC1	.	.	8%	.	.	.
CCC(C)C(=O)OC1C2CC3=C4CC(=O)OC(c5ccoc5)[C@]4(C)CCC3[C@@](C)(C2=O)C(CC(=O)OC)C1(C)C (stereo partly specified)	?	.	5%	.	.	?
O=C(Nc1ccc(Br)cc1C(=O)c1ccccc1Cl)c1ccccc1F	-14%	1%	2%[12.3 µM]	.	-20%	8%
CC1CCN(C(=O)C2CCN(c3nnc(-n4cccc4)s3)CC2)CC1	?	-27%	3%	0	-15%	-28%
CC(=O)O[C@@]12CO[C@@H]1C[C@@H](O)[C@@]1(C)C(=O)[C@H](O)C3=C(C)[C@@H](OC(=O)[C@H](O)[C@@H](NC(=O)c4ccccc4)c4ccccc4)C[C@@](O)([C@@H](OC(=O)c4ccccc4)C12)C3(C)C (stereo partly specified)	0.065µM*	-21%	.	30	?	0.046µM*
CC[N+](C)(CC)CCCCOc1ccc2c(c1)C(=O)c1cc(OCCCC[N+](C)(CC)CC)ccc1-2	29µM*	-1%	-6%	0	-3%	?
CC(=O)O[C@@H]1[C@@H](O)C2OC3C=C(C)C(=O)[C@@H](O)[C@]3(CO)C1(C)C21CO1 (stereo partly specified)	.	.	4%	.	.	.
CCC[C@H](N[C@@H](CCC)[C@H](O)c1ccccc1)[C@H](O)c1ccccc1	23µM*	-19%	.	-58*	-6%	26µM*
CC(Cc1ccccc1)NC(=O)C(c1ccc(N)cc1)c1ccc(N)cc1 (stereo unspecified)	?	-9%	.	0	-3%	12µM*
CC(C)(C)NCc1cccn1-c1sc2c(c1C#N)CCCC2	-29%	-3%	-7%	-18	3%	?
C[C@]1(O)CCC2C3CC[C@@H]4CC(=O)CC[C@]4(C)C3CC[C@@]21C (stereo partly specified)	?	-27%	2%	14	0%	18µM*
COc1cc(CC(=O)OCC2=C[C@H]3[C@@H]4C(C)(C)[C@]4(OC(C)=O)[C@H](OC(=O)Cc4ccccc4)[C@@H](C)[C@]3(O)[C@@H]3C=C(C)C(=O)[C@@]3(O)C2)ccc1O	.	.	10%	.	.	.
CN(C(=O)Cc1ccc2c(c1)OCO2)C1CCCN(Cc2ccccc2F)C1 (stereo unspecified)	?	-2%	.	-10	5%	?
CC/C=C/CC(=O)N[C@@H](c1ccccc1)[C@@H](O)C(=O)O[C@H]1C[C@@]2(O)[C@@H](OC(=O)c3ccccc3)C3[C@](C)(C(=O)[C@H](OC(C)=O)C(=C1C)C2(C)C)[C@@H](O)C[C@H]1OC[C@@]31OC(C)=O (stereo partly specified)	0.18µM*	-3%	.	15	-32%	0.021µM*
CCOC(=O)[C@]12Cc3ccsc3[C@H]1N(Cc1ccccc1)C(=O)c1ccccc12	18µM*	3%	.	-29	?	?
